Rab9 prom act: activates the Rab9 promoter | Huh7 Rab9 promoter-luciferase reporter, luminescence, 24 h | Potency, µM (highest dose often 9.22 µM), inactives show at the highest dose activation, negative = inhibition, hits mostly activators | 320,000 compounds, 2.8% hits | AID 485297; note: % of control where 0% means no effect; nearly all actives have a fitted effect of over 60% in size
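Luciferase signal after 10 min detection reagent at ambient indicates Rab9 promoter upregulation; stably transfected Huh7 cells were treated 24 h with compound in DMSO at 37 °C, 5% CO2.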
FLuc counter: firefly luciferase modulation, counter-screen for miR-21 project. P08659. purified FLuc, Km substrates, luminescence inhibition. Potency, µM (titrated, usually from 57.5 µM), for the others: at the top dose activity change, negative = inhibition, usual class: inhibitors. 360,000 compounds, 6.9% hits. AID 588342;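 note: plate controls were vehicle for no effect and reference inhibitor for full effect; nearly all actives have a fitted effect of over 55% in size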
Target sequence (P08659 whole entry, looked up): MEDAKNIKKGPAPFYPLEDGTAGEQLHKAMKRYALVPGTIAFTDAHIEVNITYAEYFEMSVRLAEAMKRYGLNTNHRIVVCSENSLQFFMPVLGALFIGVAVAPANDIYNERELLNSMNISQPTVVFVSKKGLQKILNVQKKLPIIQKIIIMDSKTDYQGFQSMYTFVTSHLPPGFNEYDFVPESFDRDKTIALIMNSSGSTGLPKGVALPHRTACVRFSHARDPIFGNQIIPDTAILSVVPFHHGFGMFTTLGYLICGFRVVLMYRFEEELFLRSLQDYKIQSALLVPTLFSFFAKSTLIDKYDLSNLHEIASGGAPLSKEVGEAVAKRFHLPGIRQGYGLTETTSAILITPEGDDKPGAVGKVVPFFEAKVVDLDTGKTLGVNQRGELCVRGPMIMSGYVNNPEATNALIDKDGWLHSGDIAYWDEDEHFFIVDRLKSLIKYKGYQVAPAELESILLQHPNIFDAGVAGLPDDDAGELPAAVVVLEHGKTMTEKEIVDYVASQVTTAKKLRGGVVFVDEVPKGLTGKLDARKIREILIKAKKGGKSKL
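Biochemical qHTS of compounds, final roughly 60 µM downward over six points, against 10 nM purified firefly luciferase using Km concentrations of substrates (10 uM D-luciferin, 10 uM ATP) in Tris acetate pH 7.5 buffer; luminescence output.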
NPC1 prom act: activates the NPC1 promoter | AID 485313 | Potency, µM (highest dose often 9.22 µM), for inactives: at the top dose activation, actives largely listed as activators | 320,000 compounds, 2.4% hits | Huh7 NPC1 promoter luciferase reporter, 24 h; note: % of control where 0% means no effect; nearly all actives have a fitted effect of over 60% in size
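Stable NPC1-promoter luciferase Huh7 line; cpd (DMSO) 24 h, 37 °C, 5% CO2; Amplite luciferase reagent 10 min RT; luminescence readout. qHTS format.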
SMN2 splice up: enhancers of SMN2 splice variant expression; HEK293 SMN2-luciferase splicing reporter, luminescence, 30-36 h; 210,000 compounds, 2.8% hits; AID 1458; Potency, µM (series often up to 46.1 µM), inactives show top-dose activity change, positive = activation, usual class: activators; note: % of control where 0% means no effect; nearly all actives have a fitted effect of over 55% in size
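HEK293 cells carry an SMN2 minigene-luciferase reporter in which exon 7 inclusion puts luciferase in frame. Cells were seeded at 2000 cells/well, attached for 10-12 hours, then exposed to compounds for 30-36 hours at 37C before ONE-Glo luminescence.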
ELG1 genotox: genotoxicity induction in ELG1-luciferase HEK293T cells | AID 504466 | HEK293T ELG1-luciferase reporter, luminescence, 16 h | Potency, µM (top dose mostly 46 µM), for inactives: at the top dose activity change, positive = activation, usual class: activators | 330,000 compounds, 1.3% hits; note: % of control where 0% means no effect; nearly all actives have a fitted effect of over 60% in size
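HEK293T cells expressing luciferase-tagged ELG1 were treated with compound or DMSO for 16 hr at 37°C. Luciferase activity was then read after 30 min with ONE-Glo at room temperature; rising signal flags genetic stress.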
ELG1 repair inh: blocks ELG1-dependent DNA repair in HEK293T cells; HEK293T ELG1-luciferase reporter, luminescence, 16 h; DNA damage induced by 5-fluorouridine; Potency, µM (highest dose often 46.1 µM), inactives show at the highest dose activity change, negative = inhibition, actives largely listed as inhibitors; 330,000 compounds, 2.3% hits; note: % is set by controls: 0 for no effect and ±100 for the full control effect; nearly all actives have a fitted effect of over 55% in size
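Cells (2,000 per well) received 5-fluorouridine plus test compound or DMSO and were incubated 16 hr at 37 °C, 5% CO2. Luciferase activity was read by luminescence 30 min after ONE-Glo addition; signal suppression marked inhibition of damage-induced ELG1 function.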
* hit, by the source's call; ? = inconclusive; nt = no result shown. Most compounds without a hit are left out; they make up all but 9.3% or so of the library. Calls come from the whole dose curve; as a rule, active = well fitted curve in the direction sought with a large enough effect; inconclusive = small, poorly fitted or top-dose-only effect, or another doubt; inactive = no such curve, though single readings can be large; an effect the other way counts as inactive or inconclusive. Potency is the fitted concentration of half-maximal effect.

SMILES | Rab9 prom act | FLuc counter | NPC1 prom act | SMN2 splice up | ELG1 genotox | ELG1 repair inh
O=C(O)C(Cc1ccccc1)N1C(=O)/C(=C/c2cccc3ccccc23)SC1=S (stereo not given) | -5.5% | -4.2% | -0.1% | 2.0% | -7.7% | 20.9%
CCCCNc1ccc(-c2nc(-c3ccccn3)no2)cc1[N+](=O)[O-] | nt | -3.4% | nt | nt | nt | nt
Cc1ccc(CCNC(=O)c2ccc(CNS(=O)(=O)c3ccccc3)cc2)cc1 | nt | -10.8% | nt | 6.6% | nt | nt
C=CCc1c(C)nc2c(OC)cccc2c1Cl | 1.4% | 13.5µM* | 0.8% | nt | -0.9% | ?
COc1ccc(-n2cc(CNCCc3cscn3)c(-c3ccccc3Cl)n2)cc1 | -0.2% | 23.9µM* | -1.1% | nt | -2.1% | -1.3%
CCn1c(SCC(=O)N(C)CCC#N)nc2cc(S(=O)(=O)N3CCOCC3)ccc21 | -6.8% | -1.8% | 1.2% | nt | 0.0% | 1.2%
Cc1ccc(C(=O)NCC(=O)N2CCCCCCC2)cc1 | 22.6% | -16.5% | 17.0% | nt | 10.9% | ?
CCCCN1C(=O)/C(=C2\SC(N3CCOCC3)=NC2=O)c2ccccc21 | 2µM* | ? | 2µM* | nt | -2.2% | ?
C/C(CC(=O)Nc1cccc(Cl)c1Cl)=N\NC(=O)C(=O)NC1CCCCC1 | 0.8% | 0.8% | -2.7% | nt | 1.5% | -2.7%
Cc1cc(NC(=O)c2ccc(Cn3nc(C)c(Br)c3C)o2)no1 | 1.2% | -1.3% | -3.9% | 20µM* | 5.2% | -29.3%
Cc1nnc(SCc2cnc(-c3ccc(C(C)C)cc3)s2)n1C | 2µM* | 0.301µM* | 1.58µM* | ? | ? | ?
CC(C)(C)NC(=S)Nc1cccc(C(F)(F)F)c1 | -6.9% | -6.8% | 2.7% | -35.4% | -15.0% | 11.6µM*
O=C(COc1ccc2c3c(c(=O)oc2c1)CCC3)NCCCN1CCCC1=O | -4.8% | -1.2% | -1.3% | nt | 8.6% | ?
CCn1c2c(c(=N)c3ccccc31)CCC2 | -34.7% | -0.4% | -22.6% | nt | -9.6% | 20.6µM*
CC(=O)N/N=C/c1cc(C(C)(C)C)cc(/C=N/NC(C)=O)c1O | -0.7% | 1.0% | -3.0% | -45.9% | 0.4% | 14.6µM*
CCOc1ccc(-c2nnc(SCC(=O)Nc3cccc(Cl)c3C)o2)cc1 | nt | 13.5µM* | nt | nt | nt | nt
O=C(CC1SC(N2CCCC2)=NC1=O)Nc1ccc(C(=O)N2CCCC(C(F)(F)F)C2)cc1 (stereo not given) | -2.8% | 2.0% | -0.4% | nt | 11.5% | 0.6%
Cc1noc(C)c1S(=O)(=O)N1CCCC1C(=O)NC(C)(C)C (stereo not given) | -2.7% | -1.0% | -3.7% | nt | -2.4% | 2.4%
O=C(N/N=C/C=C/c1ccccc1)c1n[nH]c2c1CCC2 | -1.6% | -5.0% | 2.0% | -4.8% | ? | ?
COc1ccc(C2=NN(C(C#N)c3ccc(OC)c(OC)c3)C(c3ccccc3)C2)cc1 (stereo not given) | ? | 12µM* | 14.4% | 94.5% | 5.8µM* | ?
Cc1ccc(NC(=O)C(=O)NCc2ccc(/C=N/NC(=O)c3c(C)nc4ccccn34)o2)cc1 | -2.3% | 1.69µM* | -1.8% | ? | 1.9% | -2.3%
Cc1cc(O)c(/C=N/Nc2ccccc2Cl)c(=O)o1 | 29.8% | ? | ? | -1.4% | ? | ?
Cn1cnnc1SCC(=O)Nc1ccc2c(c1)CCC2 | 5.5% | -7.7% | 13.6% | 3.4% | 10.4% | ?
COc1cccc(OC)c1C(=O)OCCCOC(=O)c1c(OC)cccc1OC | -7.1% | -0.6% | -5.4% | nt | -8.5% | 20.6µM*
COc1ccc2c(=O)cc(-c3ccccc3F)oc2c1 | ? | 21.3µM* | ? | nt | ? | ?
SMILES | Rab9 prom act | FLuc counter | NPC1 prom act | SMN2 splice up | ELG1 genotox | ELG1 repair inh
COc1ccc(OC)c(S(=O)(=O)N2CCCCC2C(=O)N2CCN(c3ccccn3)CC2)c1 (stereo not given) | -8.0% | 2.2% | -1.2% | -7.7% | -5.4% | ?
Cc1nc2cc3nc(C)sc3cc2s1 | 3.98µM* | 12µM* | ? | ? | ? | ?
O=C(NCc1ccc(F)cc1)c1cc(Sc2ccc(F)cc2F)nc2ccccc12 | nt | 4.8% | nt | nt | nt | nt
COC(=O)c1ccc2[nH]c(C(C)(C)O)c(C)c2c1 | ? | 19µM* | ? | nt | ? | ?
CCOc1ccc2nc(SCC(=O)N(C)C)[nH]c2c1 | 3.55µM* | 19µM* | 3.98µM* | 23.5% | 16.4µM* | ?
COc1cc(-c2nnc3n2N=C(c2ccccc2)CS3)cc(OC)c1OC | -12.2% | -1.2% | -24.6% | 1.7% | -14.7% | 9.2µM*
O=[N+]([O-])c1ccc(-c2csc(Nc3ccccc3)[n+]2Cc2ccccc2)cc1 | -2.4% | -13.6% | 1.0% | -27.8% | 2.0% | ?
O=C(CSc1ccccn1)Nc1ccc2c(c1)C(=O)c1ccccc1C2=O | 3.98µM* | ? | 2.82µM* | 10µM* | 16.4µM* | ?
O=C(N/N=C/c1ccc(-c2ccccc2)o1)c1ccccc1O | 18.6% | 5.36µM* | 11.0% | nt | 0.2% | ?
Clc1ccc(CSc2snnc2-c2ccccc2)c(Cl)c1 | 20.1% | 13.5µM* | ? | ? | ? | ?
Cn1cccc1/C=C1\CCC/C(=C\c2cccn2C)C1=O | 0.891µM* | 6.01µM* | 1.26µM* | ? | 1.84µM* | ?
CCOC(=O)C1CCCCN1Cc1cccc(C(F)(F)F)c1 (stereo not given) | -3.0% | 7.5% | -2.3% | -15.1% | 2.5% | 17.3%
CCN(CC)S(=O)(=O)c1cccc(C(=O)Nc2ccc(Cl)cn2)c1 | 22.9% | ? | 18.5% | -48.8% | 12.1% | -28.0%
O=C(OC1Cc2c(O)cc(O)cc2OC1c1cc(O)c(O)c(O)c1-c1c(C2Oc3cc(O)cc(O)c3CC2OC(=O)c2cc(O)c(O)c(O)c2)cc(O)c(O)c1O)c1cc(O)c(O)c(O)c1 (stereo not given) | nt | nt | nt | 7.8% | nt | nt
Cc1nc(SC2CC(=O)N(c3ccccc3)C2=O)n[nH]1 (stereo not given) | -9.7% | -6.9% | -0.5% | -4.2% | -1.3% | 1.5%
CCN1/C(=C\C(=S)Nc2ccccc2)Sc2ccccc21 | 2.82µM* | 13.5µM* | ? | ? | ? | ?
Cc1ccc(C2=NOC(=O)/C2=C\c2ccc(C)o2)cc1 | -0.2% | ? | 18.1% | nt | ? | ?
Cn1nc2sc3ccccc3n2c(=O)c1=O | -4.5% | -2.0% | 11.1% | nt | -1.6% | 30.5%
Cc1ccc(N=Nc2c(C)[nH]n(-c3ccccc3)c2=O)cc1Br | 17.5% | -2.3% | 18.1% | nt | 1.1% | 3.0%
C/C(=N\NC(=O)c1ccc(Br)cc1)c1cccnc1 | ? | 13.5µM* | 26.3% | nt | ? | ?
O=C(Oc1oc(-c2ccco2)nc1C=Nc1ccccc1)c1ccoc1 | 4.7% | -5.3% | -1.8% | 8.8% | 1.7% | ?
CCOC(=O)Cc1csc(NC(=O)c2ccco2)n1 | ? | ? | ? | 7.94µM* | 16.4µM* | ?

Screening data deposited in PubChem by National Center for Advancing Translational Sciences (NCATS).
